Measurements as given in PubChem BioAssay.
Inconclusive results are not listed. Activity calls are given as the source filed them.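 How the source made its calls, unless noted: active means normalized viability below 100% at a tested concentration; inactive means the rest.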

Legend:
[1] = drug combination growth inhibition, ovarian cancer – cell-based, oncology-focused library, rucaparib conditional, profiling panel (AID 1508598); conditions: patient-derived ovarian cancer cells, CellTiter-Glo viability, 144 h, stronger effect = lower value
[2] = viability loss in pontine glioma line – cell-based, SU-DIPG-XVII, MIPE5.0, CellTiter-Glo, qHTS, dose response (AID 1347060; cut-off not given, nearly all actives have AC50 up to about 26 µM;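 on AC50: cells exposed to compound for 48 hours before viability readout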); conditions: CellTiter-Glo ATP luminescence
[3] = viability loss in pontine glioma line – cell-based, SU-DIPG-XIII, MIPE4.0, CellTiter-Glo, qHTS, dose response (AID 1347061; cut-off not given, nearly all actives have AC50 up to about 37 µM;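 further: cells exposed to compound for 48 hours before readout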); conditions: CellTiter-Glo ATP luminescence
[4] = viability loss in pontine glioma line – cell-based, SU-DIPG-IV, MIPE4.0, CellTiter-Glo, qHTS, dose response (AID 1347063; cut-off not given, nearly all actives have AC50 up to about 30 µM;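 further: compound exposure lasted 48 hours before the viability readout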); conditions: CellTiter-Glo ATP luminescence
[5] = viability loss in pontine glioma line – cell-based, SU-DIPG-XXV, MIPE5.0, CellTiter-Glo, qHTS, dose response (AID 1347065; cut-off not given, nearly all actives have AC50 up to about 26 µM;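 further: cells exposed to compound for 48 hours before ATP readout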); conditions: CellTiter-Glo ATP luminescence
[6] = growth inhibition of DIPG cells – cell-based, MIPE4.0 library, CellTiter-Glo luminescence, qHTS (AID 1347066; cut-off not given, nearly all actives have AC50 up to about 30 µM;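 further: cells exposed to compound for 48 hours before readout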); conditions: SU-DIPG-VI viability, CellTiter-Glo ATP luminescence
[7] = growth inhibition of DIPG cells – cell-based, MIPE5.0 library, qHTS (AID 1347068; cut-off not given, nearly all actives have IC50 up to about 30 µM); conditions: SU-DIPG-XXV viability
[8] = JHH-DIPG-1 glioma cell viability, MIPE5.0 library, CellTiter-Glo luminescence, qHTS (AID 1347067; cut-off not given, nearly all actives have AC50 up to about 26 µM;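 further: cells exposed to compound for 48 hours before readout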); conditions: JHH-DIPG-1 glioma viability, CellTiter-Glo ATP luminescence
[9] = viability loss in pontine glioma line – cell-based, SU-DIPG-XIII, MIPE5.0, CellTiter-Glo, qHTS, dose response (AID 1347064; cut-off not given, nearly all actives have AC50 up to about 23 µM); conditions: CellTiter-Glo ATP luminescence
[10] = compounds altering HSF1 focus formation in cells – imaging, Selleck Cancer Library (AID 1347162; in the data active means plate-normalised HSF1 focus index below about 0.46); conditions: human cells, HSF1 nuclear foci imaging, at 10 µM; SSMD: measured here: HSF1 foci SSMD mean; cell count: measured here: cell number; plate-normalised HSF1 focus index: stronger effect = lower value

Nc1cccc2c1C(=O)N(C1CCC(=O)NC1=O)C2=O (stereo unspecified)
active: viability ([1]; at 0.313 µM, OCI-P5x cells, with rucaparib 20 µM, 100% = cells with rucaparib alone) 99.9% | viability ([1]; at 1.25 µM, OCI-P5x cells, with rucaparib 20 µM, 100% = cells with rucaparib alone) 88.7% | viability ([1]; at 1.25 µM, OCI-P5x cells, without rucaparib) 97.8% | viability ([1]; at 5 µM, OCI-P5x cells, with rucaparib 20 µM, 100% = cells with rucaparib alone) 84.6% | viability ([1]; at 5 µM, OCI-P5x cells, without rucaparib) 97.3%
inactive: viability ([1]; at 0.0781 µM, OCI-P5x cells, with rucaparib 20 µM, 100% = cells with rucaparib alone) 104% | viability ([1]; at 0.0781 µM, OCI-P5x cells, without rucaparib) 118% | viability ([1]; at 0.313 µM, OCI-C5x cells, with rucaparib 10 µM, 100% = cells with rucaparib alone) 110% | viability ([1]; at 0.313 µM, OCI-C5x cells, without rucaparib) 116% | viability ([1]; at 0.313 µM, OCI-P5x cells, without rucaparib) 107% | viability ([1]; at 1.25 µM, OCI-C5x cells, with rucaparib 10 µM, 100% = cells with rucaparib alone) 118% | viability ([1]; at 1.25 µM, OCI-C5x cells, without rucaparib) 117% | viability ([1]; at 5 µM, OCI-C5x cells, with rucaparib 10 µM, 100% = cells with rucaparib alone) 105% | viability ([1]; at 5 µM, OCI-C5x cells, without rucaparib) 110%

CCC(=O)NC[C@H](Cc1ccc(OCCc2nc(-c3ccccc3)oc2C)cc1)N/C(C)=C\C(=O)c1ccc(C(F)(F)F)cc1
active: AC50 [2] 16.6 µM | AC50 [4] 8.33 µM | AC50 [5] 13.2 µM
inactive: outcome [3] | outcome [6] | outcome [7]

N#CC(c1ccnc(NCCc2cccnc2)n1)c1nc2ccccc2s1 (stereo unspecified)
active: AC50 [2] 11.8 µM | AC50 [4] 13.2 µM | AC50 [5] 11.8 µM | AC50 [8] 18.6 µM
inactive: outcome [3] | outcome [7]

CC#CCn1c(N2CCC[C@@H](N)C2)nc2c1c(=O)n(Cc1nc(C)c3ccccc3n1)c(=O)n2C
inactive: outcome [2] | outcome [3] | outcome [9] | outcome [5] | outcome [6] | outcome [8] | outcome [7]

CO[C@H]1C[C@@H]2CC[C@@H](C)[C@@](O)(O2)C(=O)C(=O)N2CCCC[C@H]2C(=O)O[C@H]([C@H](C)C[C@@H]2CC[C@@H](OC(=O)C(C)(CO)CO)[C@H](OC)C2)CC(=O)[C@H](C)/C=C(\C)[C@@H](O)[C@@H](OC)C(=O)[C@H](C)C[C@H](C)/C=C/C=C/C=C/1C
0.578: SSMD [10]
inactive: outcome [3] | plate-normalised HSF1 focus index [10] 1.05
active: AC50 [2] 14.4 µM | AC50 [5] 12.9 µM | AC50 [6] 9.35 µM | AC50 [8] 14.4 µM
6900: cell count [10]
